Experimental data reported in PubChem BioAssay (NCATS).
Results filed as inconclusive are left out. The source made the active and inactive calls. Calls come from the whole dose curve; as a rule, active = well fitted cell-killing curve with a large enough effect; inconclusive = small, poorly fitted or top-dose-only effect, or effect the other way; inactive = no such curve, though single readings can be large or run the other way.

Experiment: Quantitative High-Throughput drug screen in 47 multiple myeloma cell lines against the NCATS MIPE library collection: KMS34_JCRB cell viability assay (AID 1918985); note: nearly all actives have a fitted effect of over 40% in size
Conditions: KMS34 myeloma viability, CellTiter-Glo ATP luminescence, 48 h; series mostly up to 45.8 µM
In short: (§1)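 ATP-based luminescence (CellTiter-Glo, 5 min RT incubation) quantified surviving cells following two days' treatment with MIPE 4.0 agents at 37 °C, 5% CO2.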
Potency is the fitted concentration of half-maximal effect.

| Structure (SMILES) | Potency |
| --- | --- |
| Cc1c(C(=O)c2cccc3ccccc23)c2cccc3c2n1[C@H](CN1CCOCC1)CO3 | 23.5 µM (active) |
| CC(C)[C@H]1C(=O)N[C@H](CO)Cc2c[nH]c3cccc(c23)N1C | inactive |
| COc1cc([C@@H]2c3cc4c(cc3[C@@H](O)C3COC(=O)C32)OCO4)cc(OC)c1O (some centres not stated) | 0.0187 µM (active) |
| CC(=O)O[C@@]12CO[C@H]1C[C@H](O)[C@@]1(C)C(=O)[C@H](O)C3=C(C)[C@@H](O)C[C@@](O)([C@@H](OC(=O)c4ccccc4)[C@@H]21)C3(C)C | 3.72 µM (active) |
| O=C(NCC1CCOCC1)c1cnc(Nc2ccc(Cl)cc2Cl)nc1C(F)(F)F | inactive |
| Cc1ccccc1-n1c(Cn2cnc3c(N)ncnc32)nc2cccc(C)c2c1=O | 0.148 µM (active) |
| CC(C)N[C@@H]1CCn2c(=O)[nH]c3cccc(c32)[C@@H]1O | 10.5 µM (active) |
| COc1ccc(N(C(=O)Oc2c(C)cccc2C)c2ccnc(Nc3ccc(N4CCN(C)CC4)cc3)n2)c(OC)c1 | 1.05 µM (active) |
| C[C@]12Cc3cn[nH]c3C[C@@H]1CC[C@@H]1[C@H]2CC[C@@]2(C)[C@H]1CC[C@]2(C)O | inactive |
| O=C(N[C@@H](COc1ccc2[nH]c(=O)[nH]c2c1)c1ccccc1)c1cccn(Cc2ccc(F)c(F)c2)c1=O | inactive |
| C[C@]12CC[C@H]3[C@@H](CCC4=CC(=O)CC[C@@]43C)[C@H]1CC[C@H]2O | inactive |
| C=CCON=C(C[C@H]1O[C@@H]2O[C@]3(C)CC[C@@H]4[C@H](C)CC[C@@H]([C@H]1C)[C@@]24OO3)[C@H]1O[C@@H]2O[C@]3(C)CC[C@H]4[C@H](C)CC[C@@H]([C@@H]1C)[C@@]24OO3 | 0.264 µM (active) |
| CC(C)(O)C(=O)Nc1ccc([N+](=O)[O-])c(C(F)(F)F)c1 | inactive |
| COc1ccc(C(=O)c2c(C)n(CCN3CCOCC3)c3cc(I)ccc23)cc1 | 20.9 µM (active) |
| N#C[C@H](O[C@@H]1O[C@H](CO[C@@H]2O[C@H](CO)[C@H](O)[C@H](O)[C@H]2O)[C@H](O)[C@H](O)[C@H]1O)c1ccccc1 | 8.33 µM (active) |
| COC[C@H]1OC(=O)c2coc3c2[C@@]1(C)C1=C(C3=O)[C@@H]2CC[C@H](O)[C@@]2(C)C[C@@H]1OC(C)=O | 2.09 µM (active) |

Experiment: Quantitative High-Throughput drug screen in 47 multiple myeloma cell lines against the NCATS MIPE library collection: OCIMY7_PLB cell viability assay (AID 1918987); note: nearly all actives have a fitted effect of over 65% in size
Conditions: OCI-MY7 myeloma viability, CellTiter-Glo ATP, 48 h; series mostly up to 45.8 µM
In short: as §1

| Structure (SMILES) | Potency |
| --- | --- |
| Cc1c(C(=O)c2cccc3ccccc23)c2cccc3c2n1[C@H](CN1CCOCC1)CO3 | 13.2 µM (active) |
| COC1=C[C@@H]2[C@@H]3Cc4ccc(OC)c(O)c4[C@]2(CCN3C)CC1=O | 3.32 µM (active) |
| COc1cc([C@@H]2c3cc4c(cc3[C@@H](O)C3COC(=O)C32)OCO4)cc(OC)c1O (some centres not stated) | 0.0526 µM (active) |
| CC(=O)O[C@@]12CO[C@H]1C[C@H](O)[C@@]1(C)C(=O)[C@H](O)C3=C(C)[C@@H](O)C[C@@](O)([C@@H](OC(=O)c4ccccc4)[C@@H]21)C3(C)C | 2.09 µM (active) |
| C=C[C@@H]1CN2CCC1C[C@@H]2[C@@H](O)c1ccnc2ccccc12 (some centres not stated) | 7.43 µM (active) |
| CCNC(=O)C[C@@H]1N=C(c2ccc(Cl)cc2)c2cc(OC)ccc2-n2c(C)nnc21 | 2.64 µM (active) |
| Cc1ccccc1-n1c(Cn2cnc3c(N)ncnc32)nc2cccc(C)c2c1=O | 1.32 µM (active) |
| CC(=O)Nc1ccc(OC[C@](C)(O)C(=O)Nc2ccc([N+](=O)[O-])c(C(F)(F)F)c2)cc1 | 10.5 µM (active) |
| C[C@]12Cc3cn[nH]c3C[C@@H]1CC[C@@H]1[C@H]2CC[C@@]2(C)[C@H]1CC[C@]2(C)O | inactive |
| CCNC(=O)CC1N=C(c2ccc(Cl)cc2)c2cc(OC)ccc2-n2c(C)nnc21 (configuration not stated) | 18.7 µM (active) |
| C[C@]12CC[C@H]3[C@@H](CCC4=CC(=O)CC[C@@]43C)[C@H]1CC[C@H]2O | inactive |
| Cc1ccccc1-n1c(Cn2ncc3c(N)ncnc32)nc2cccc(C)c2c1=O | 3.32 µM (active) |
| O=S(=O)(CC1CS1)c1ccc(Oc2ccccc2)cc1 (configuration not stated) | 5.26 µM (active) |
| C=CCON=C(C[C@H]1O[C@@H]2O[C@]3(C)CC[C@@H]4[C@H](C)CC[C@@H]([C@H]1C)[C@@]24OO3)[C@H]1O[C@@H]2O[C@]3(C)CC[C@H]4[C@H](C)CC[C@@H]([C@@H]1C)[C@@]24OO3 | 0.105 µM (active) |
| CC(C)(O)C(=O)Nc1ccc([N+](=O)[O-])c(C(F)(F)F)c1 | 7.43 µM (active) |
| COc1ccc(C(=O)c2c(C)n(CCN3CCOCC3)c3cc(I)ccc23)cc1 | 5.9 µM (active) |
| Cc1c(C(=O)Nc2cccc(C(F)(F)F)c2)cc(-c2ccccc2)n1CCCN1CCOCC1 | 0.372 µM (active) |
| N#C[C@H](O[C@@H]1O[C@H](CO[C@@H]2O[C@H](CO)[C@H](O)[C@H](O)[C@H]2O)[C@H](O)[C@H](O)[C@H]1O)c1ccccc1 | 10.5 µM (active) |
| CCOP(=O)(OCC)C(C)NC(=O)N(CCCl)N=O (configuration not stated) | inactive |
| CC[C@H]1C=CC=CC[C@@H](C)[C@H](O)[C@@](C)(O)C(=O)[C@@H](C)[C@H](O)[C@@H](C)C(=O)[C@@H](C)[C@H](O)[C@@H](C)C=CC(=O)O[C@@H]2[C@@H](C)[C@H](CC1)O[C@]1(CC[C@H](C)[C@H](C[C@@H](C)O)O1)[C@H]2C | 0.001 µM (active) |
| COC[C@H]1OC(=O)c2coc3c2[C@@]1(C)C1=C(C3=O)[C@@H]2CC[C@H](O)[C@@]2(C)C[C@@H]1OC(C)=O | 0.418 µM (active) |
